Data as given in PubChem BioAssay (Tox21).
Records with an inconclusive call do not appear. Active and inactive are the calls of the source. Unless noted, calls follow the shape of the dose curve; as a rule, active = well fitted curve in the direction sought with a large enough effect in the repeat runs; inconclusive = weak or mixed curves; inactive = no such curve, though single readings can be large; an effect the other way counts as inactive or inconclusive.

How the values were obtained:
[1] = qHTS assay to identify small molecule agonists of H2AX (AID 1224845; active = well fitted activation curve with a large enough effect in the signal ratio in the repeat runs, not every such curve was filed as active; the % refers to the signal ratio; also: potency is read from the fitted curve at half-maximal effect)
How it was run: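 Phospho-H2AX Ser139 measured by HTRF (ex 320 nm; em 665 and 620 nm) after 24 hr antibody incubation. Compounds, 15 concentrations, 0.76% DMSO, were applied to CHO-K1 cells for 3hr at 37C before lysis.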

[2] = qHTS assay to identify small molecule agonists of the hypoxia (HIF-1) signaling pathway (AID 1224846; active = well fitted activation curve with a large enough effect in the signal ratio in the repeat runs, not every such curve was filed as active; the % refers to the signal ratio)
How it was run: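 In ME-180 cells bearing an HRE-bla construct, 17 h treatment with DMSO-dissolved compounds at 37C was followed by CCF4-AM loading to quantify reporter induction.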

[3] = qHTS assay to identify small molecule agonists of the estrogen related receptor (ERR) signaling pathway from Tox21 library (AID 1224849; calls by dose curve; also: nearly all actives have a fitted effect of over 15% in size); settings: ERR reporter cell line, ONE-Glo luciferase, 18 h; at 92.4 µM (top of the series) unless noted
How it was run: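 Reporter cells (ERR, NTP source) treated with Tox21 10K compounds 18 h, 37 C. Readout: ONE-Glo luminescence, 30 min RT.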

[4] = qHTS RealTime-Glo MT Cell Viability Assay in HepG2 cells - 24 hour (AID 1224867); also: nearly all actives have a fitted effect of over 50% in size; also: potency is read from the fitted curve at half-maximal effect
How it was run: (§1)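 Tox21 10K library screened in qHTS format on HepG2 cells carrying RealTime-Glo reagents. Compounds were added after a 5 h preincubation, and the luminescent signal from continuous culture was measured repeatedly during 40 h treatment.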

[5] = A CellTox Green Cytotoxicity Assay to monitor cytotoxicity in HEK293 cells - 0 hour (AID 1224869); also: nearly all actives have a fitted effect of over 50% in size
How it was run: (§2)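 Homogeneous no-lysis format: HEK293 cell suspension mixed with CellTox Green reagent, seeded, incubated 5 h at 37 C/5% CO2, then dosed by pintool with compound in DMSO.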

[6] = qHTS RealTime-Glo MT Cell Viability Assay in HepG2 cells - 40 hour (AID 1224870); also: nearly all actives have a fitted effect of over 50% in size; also: potency is read from the fitted curve at half-maximal effect
How it was run: (§3)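 Real-time viability: cells seeded at 600 per well together with NanoLuc and cell-permeant prosubstrate, compounds added after 5 h incubation. Luminescence tracked at 0, 8, 16, 24, 32 and 40 h of exposure.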

[7] = qHTS RealTime-Glo MT Cell Viability Assay in HEK293 cells - 16 hour (AID 1224872); also: nearly all actives have a fitted effect of over 50% in size; also: potency is read from the fitted curve at half-maximal effect
How it was run: (§4)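 Luminescence generated by NanoLuc from substrate produced by living HEK293 cells served as the viability signal. Each value reflects the reading at its stated time point during continuous 40 h compound exposure at 37 C.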

[8] = qHTS RealTime-Glo MT Cell Viability Assay in HepG2 cells - 8 hour (AID 1224873); also: nearly all actives have a fitted effect of over 55% in size
How it was run: as §3

[9] = A CellTox Green Cytotoxicity Assay to monitor cytotoxicity in HEK293 cells - 24 hour (AID 1224875); also: nearly all actives have a fitted effect of over 45% in size; also: potency is read from the fitted curve at half-maximal effect
How it was run: as §2

[10] = A CellTox Green Cytotoxicity Assay to monitor cytotoxicity in HepG2 cells - 16 hour (AID 1224876); also: nearly all actives have a fitted effect of over 45% in size; also: potency is read from the fitted curve at half-maximal effect
How it was run: (§5)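 Fluorescent DNA-binding dye, 600 HepG2 cells/well, 5 h preincubation then compound in DMSO; same plates read at 0–40 h, 37 C.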

[11] = qHTS RealTime-Glo MT Cell Viability Assay in HepG2 cells - 32 hour (AID 1224877); also: nearly all actives have a fitted effect of over 55% in size; also: potency is read from the fitted curve at half-maximal effect
How it was run: as §1

[12] = A CellTox Green Cytotoxicity Assay to monitor cytotoxicity in HepG2 cells - 24 hour (AID 1224878); also: nearly all actives have a fitted effect of over 45% in size; also: potency is read from the fitted curve at half-maximal effect
How it was run: as §5

[13] = A CellTox Green Cytotoxicity Assay to monitor cytotoxicity in HepG2 cells - 40 hour (AID 1224879); also: nearly all actives have a fitted effect of over 40% in size; also: potency is read from the fitted curve at half-maximal effect
How it was run: as §5

[14] = qHTS RealTime-Glo MT Cell Viability Assay in HEK293 cells - 0 hour (AID 1224880); also: top concentration of the series differs between compounds; nearly all actives have a fitted effect of over 45% in size
How it was run: (§6)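 Measured as luminescence from the same continuously cultured HEK293 wells at successive time points (0, 8, 16, 24, 32, 40 h) after compound addition. Reagent present from seeding; dosing at 5 h; incubation 37 C.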

[15] = A CellTox Green Cytotoxicity Assay to monitor cytotoxicity in HEK293 cells - 32 hour (AID 1224881); also: nearly all actives have a fitted effect of over 40% in size; also: potency is read from the fitted curve at half-maximal effect
How it was run: as §2

[16] = qHTS RealTime-Glo MT Cell Viability Assay in HEK293 cells - 32 hour (AID 1224868); also: nearly all actives have a fitted effect of over 50% in size; also: potency is read from the fitted curve at half-maximal effect
How it was run: as §4

[17] = A CellTox Green Cytotoxicity Assay to monitor cytotoxicity in HEK293 cells - 40 hour (AID 1224871); also: nearly all actives have a fitted effect of over 45% in size; also: potency is read from the fitted curve at half-maximal effect
How it was run: as §2

[18] = qHTS RealTime-Glo MT Cell Viability Assay in HEK293 cells - 40 hour (AID 1224874); settings: RealTime-Glo luminescence; max response: hits give low values; also: nearly all actives have a fitted effect of over 50% in size; also: potency is read from the fitted curve at half-maximal effect
How it was run: as §6

[19] = qHTS assay to identify small molecule antagonists of the estrogen related receptor (ERR) signaling pathway from Tox21 library (AID 1224848); also: nearly all actives have a fitted effect of over 50% in size; also: potency is read from the fitted curve at half-maximal effect
How it was run: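 ERR cell line, 2,000 cells/well. 6 h settle, then compound (DMSO) added; 18 h at 37 C; ONE-Glo luminescence after 30 min RT.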
% is scaled to controls: 0 for no effect and ±100 for the full control effect.

Cc1ccc2ccc3cccc4ccc1c2c34
inactive: Potency [1] | outcome [2] | activity change, positive = activation [3] -32.5% | Potency [4] | Potency [5] | Potency [6] | Potency [7] | Potency [8] | Potency [9] | Potency [10] | Potency [11] | Potency [12] | Potency [13] | Potency [14] | Potency [15]

O=C1OC(=O)c2ccc3c4c(ccc1c24)C(=O)OC3=O
inactive: Potency [1] | outcome [2] | Potency [4] | Potency [16] | Potency [5] | Potency [6] | Potency [17] | Potency [7] | Potency [8] | max response [18] 0.327% | Potency [9] | Potency [10] | Potency [11] | Potency [12] | Potency [13] | Potency [14] | Potency [15]

COc1ccccc1C=O
inactive: Potency [1] | outcome [2] | Potency [4] | Potency [16] | Potency [5] | Potency [17] | Potency [7] | Potency [8] | max response [18] 3.17% | Potency [10] | Potency [11] | Potency [12] | Potency [13] | Potency [14] | Potency [15]

C[C@@H]1CC[C@H]2C(C)(C)[C@H]3C[C@@]12CC[C@@]3(C)O
inactive: Potency [1] | outcome [2] | Potency [19] | activity change, positive = activation [3] -6.53% | Potency [4] | Potency [16] | Potency [5] | Potency [6] | max response [18] -18.5% | Potency [11] | Potency [14]
active: Potency [17] 38.8 µM | Potency [12] 48.9 µM | Potency [13] 54.9 µM | Potency [15] 38.8 µM

CCC(=O)OCCc1ccccc1
inactive: Potency [1] | outcome [2] | Potency [4] | Potency [16] | Potency [5] | Potency [6] | Potency [17] | Potency [7] | Potency [8] | Potency [9] | Potency [10] | Potency [11] | Potency [12] | Potency [13] | Potency [14] | Potency [15]

O=C[C@H](O)[C@H](O)[C@H](O)CO
inactive: Potency [1] | outcome [2] | Potency [4] | Potency [5] | Potency [6] | Potency [17] | Potency [7] | Potency [8] | max response [18] 0.822% | Potency [9] | Potency [10] | Potency [11] | Potency [12] | Potency [13] | Potency [15]

C=CC/C=C/C/C=C/C/C=C/C
inactive: Potency [1] | outcome [2] | Potency [19] | activity change, positive = activation [3] 3.56% | Potency [4] | Potency [5] | Potency [6] | Potency [17] | Potency [7] | Potency [8] | max response [18] 0% | Potency [9] | Potency [10] | Potency [11] | Potency [12] | Potency [13] | Potency [14] | Potency [15]

CC(=O)C=O
inactive: Potency [1] | outcome [2] | Potency [4] | Potency [16] | Potency [5] | Potency [6] | Potency [17] | Potency [7] | Potency [8] | max response [18] 3.76% | Potency [9] | Potency [10] | Potency [11] | Potency [12] | Potency [13] | Potency [14] | Potency [15]

CC1=CP(=O)(c2ccccc2)CC1 (stereo not given)
inactive: Potency [1] | outcome [2] | Potency [19] | activity change, positive = activation [3] -5.03% | Potency [4] | Potency [5] | Potency [6] | Potency [17] | Potency [7] | Potency [8] | max response [18] 9.74% | Potency [10] | Potency [11] | Potency [12] | Potency [14] | Potency [15]

CCN(CC)CCOc1ccc(C(O)(Cc2ccc(Cl)cc2)c2ccc(C)cc2)cc1 (stereo not given)
active: Potency [1] 49.2 µM | Potency [19] 29.8 µM | Potency [4] 23.9 µM | Potency [16] 16.9 µM | Potency [6] 15.1 µM | Potency [17] 23.9 µM | Potency [7] 21.3 µM | Potency [18] 10.7 µM | Potency [9] 23.9 µM | Potency [10] 23.9 µM | Potency [11] 19 µM | Potency [12] 21.3 µM | Potency [15] 23.9 µM
inactive: outcome [2] | activity change, positive = activation [3] -61% [at 42.5 µM] | Potency [5] | Potency [14]

CCOB(OCC)OCC
inactive: Potency [1] | outcome [2] | Potency [4] | Potency [5] | Potency [6] | Potency [17] | Potency [8] | Potency [11]

Cc1cncc(C)c1
inactive: Potency [1] | outcome [2] | Potency [19] | Potency [4] | Potency [16] | Potency [6] | Potency [7] | Potency [8] | max response [18] 0.584% | Potency [10] | Potency [11] | Potency [12] | Potency [13] | Potency [14]

Cc1cc(=O)[nH]c(=O)[nH]1
inactive: Potency [1] | outcome [2] | Potency [4] | Potency [16] | Potency [5] | Potency [6] | Potency [17] | Potency [7] | Potency [8] | Potency [9] | Potency [10] | Potency [11] | Potency [12] | Potency [13] | Potency [14] | Potency [15]

CNCC[C@H](Oc1cccc2ccccc12)c1cccs1
inactive: Potency [1] | outcome [2] | activity change, positive = activation [3] -62.1% [at 42.5 µM] | Potency [5]
active: Potency [4] 23.9 µM | Potency [16] 23.9 µM | Potency [7] 23.9 µM | Potency [10] 23.9 µM | Potency [11] 21.3 µM | Potency [12] 21.3 µM | Potency [13] 19 µM
